Measurements from PubChem BioAssay (NCATS).
Results filed as inconclusive are left out. The source made the active and inactive calls. The call rests on the fitted dose curve; in most records, active means well fitted cell-killing curve with a large enough effect; inconclusive means small, poorly fitted or top-dose-only effect, or effect the other way; inactive means no such curve, though single readings can be large or run the other way.

test: Viability qHTS for spleen associated tyrosine kinase inhibitor (SYKi) drug resistant MV4-11 cells (AID 1963824); details: SYKi-resistant MV4-11 viability, CellTiter-Glo, 72 h; series mostly up to 45 µM; further: nearly all actives have a fitted effect of over 35% in size
How it was run: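 CellTiter-Glo luminescence, read 10 min after reagent addition, reports viability after a 72 hr compound exposure. Cells are an MV4-11 line made resistant to SYK inhibition, seeded at 500 per well onto compound-containing plates.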
Potency means the concentration at half of the fitted maximal effect.

Question: Which Potency does the source give for `Cc1cccc(-c2[nH]ncc2-c2ccnc3ccccc23)n1` here?
Answer: The Potency was 16.4 µM (active).

Question: Which Potency does the source give for `Cc1ccc([C@@H]2CC=C(C(=O)O)[C@H](c3ccc(C(C)(C)C)cc3)N2S(=O)(=O)c2ccc(C)cc2)cc1` here?
Answer: The Potency was 16.4 µM (active).

Question: With `C[C@]1(O)CC[C@@H]2C(C(=O)O)=CO[C@@H](O[C@@H]3O[C@H](COC(=O)/C=C/c4ccc(O)c(O)c4)[C@@H](O)[C@H](O)[C@H]3O)[C@@H]21` as the compound, how does the Potency read?
Answer: The Potency was “inactive”.

Question: Which Potency does the source give for `O=C1c2ccccc2-c2c(NCCc3ccccc3)c(=O)[nH]c3cccc1c23` here?
Answer: The Potency was 23.1 µM (active).

Question: With `Clc1ccc2ncc(-c3cccc(NC4CCNC4)n3)n2c1` (stereo not given) as the compound, how does the Potency read?
Answer: Its Potency is 0.0103 µM (active).

Question: Which Potency does the source give for `CC(C)(CC(=O)N1CCCC1)NCC(=O)N1C[C@@H](F)C[C@H]1C#N` here?
Answer: The Potency was “inactive”.

Question: With `COc1ccc(S(=O)(=O)Nc2c(C)cc(C)cc2C)cc1` as the compound, how does the Potency read?
Answer: Its Potency is 20.6 µM (active).

Question: For `Clc1ccc(Cn2c(Cc3ccccc3)nc3ccccc32)cc1`, which Potency is on record?
Answer: The Potency was 16.4 µM (active).

Question: With `CC1(C)CC[C@]2(C(=O)O[C@@H]3O[C@H](CO)[C@@H](O)[C@H](O)[C@H]3O)CC[C@]3(C)C(=CCC4[C@@]5(C)CC[C@H](O[C@@H]6O[C@H](C(=O)O)[C@H](O)[C@H](O)[C@H]6O)C(C)(C)C5CC[C@]43C)[C@@H]2C1` (stereo not given in full) as the compound, how does the Potency read?
Answer: The Potency was 4.85 µM (active).

Question: With `O=C1Cc2c([nH]c3ccc(Br)cc23)-c2ccccc2N1` as the compound, how does the Potency read?
Answer: The Potency was 5.8 µM (active).

Question: Which Potency does the source give for `Cc1cc(C)c(NC(=O)N(Cc2ccc3c(c2)Cc2ccccc2-3)C2CCCCCC2)c(C)c1` here?
Answer: Its Potency is 16.4 µM (active).

Question: Which viability, % of control does the source give for `CC12CCC(=O)C=C1C(O)CC1C2C(O)CC2(C)C1CC[C@]2(O)C(=O)CO` (stereo not given in full) here?
Answer: Its viability, % of control is 90% [at 9.25 µM] (inactive).

Question: With `C=C1C[C@@]23CCC4[C@@](C)(CCC[C@@]4(C)C(=O)OC)C2CC[C@@H]1C3` (stereo not given in full) as the compound, how does the Potency read?
Answer: Its Potency is 6.4 µM (active).

Question: For `C=C1C(=O)OC2C1C(O)CC1(C)C(O)CCC(C=O)C21` (stereo not given), which Potency is on record?
Answer: Its Potency is 16.4 µM (active).

Question: For `CC(C)c1ccc(NC(=O)C(c2ccccc2)N(C)C(=O)Cc2c[nH]c3ccccc23)cc1` (stereo not given), which Potency is on record?
Answer: The Potency was 18.4 µM (active).

Question: For `Fc1ccc2c(CCNCc3cccc(OCC(F)(F)C(F)F)c3)c[nH]c2c1`, which Potency is on record?
Answer: The Potency was 16.4 µM (active).

Question: For `C=C1CC2OC(=O)C(COC)C2C(OC(=O)/C(C)=C\C)CC2(C)OC1=CC2=O` (stereo not given), which Potency is on record?
Answer: Its Potency is 0.805 µM (active).

Question: For `CN(C)CC1CCn2c(c(C3=C(c4cn(C)c5ccccc45)C(=O)NC3=O)c3ccccc32)C1` (stereo not given), which Potency is on record?
Answer: Its Potency is 2.91 µM (active).

Question: For `COc1cccc(CNC(=O)Nc2nc(-c3ccncc3)cs2)c1`, which Potency is on record?
Answer: The Potency was 18.4 µM (active).

Question: With `Cc1c(O)cc2c(c1O)COC1(O)CCCOC21` (stereo not given) as the compound, how does the Potency read?
Answer: The Potency was “inactive”.

Question: Which Potency does the source give for `COc1ccc(/C=C/C(N)=O)cc1OC` here?
Answer: Its Potency is “inactive”.

Question: Which Potency does the source give for `Cn1c(=O)c2c(ncn2Cc2ccc(C(C)(C)C)cc2)n(C)c1=O` here?
Answer: The Potency was 1.16 µM (active).

Question: Which Potency does the source give for `N#C/C(=C(\N)Sc1ccc(N)cc1)c1ccccc1C(F)(F)F` here?
Answer: The Potency was 7.31 µM (active).

Question: For `C=C1C(=O)O[C@H]2C1CCC(C)=C1C(=O)C=C(C)[C@@]12O` (stereo not given in full), which Potency is on record?
Answer: The Potency was 8.2 µM (active).

Question: Which Potency does the source give for `CC1=CC(=O)CC(C)(C)[C@@]1(O)CC[C@@H](C)O[C@@H]1O[C@H](CO)[C@@H](O)[C@H](O)[C@H]1O` here?
Answer: Its Potency is “inactive”.

Question: For `CC1=C2C[C@H]3OC(=O)[C@H](O)[C@@]4(O)[C@@H](C)[C@@H](O)[C@H](O)C([C@@]2(C)[C@H](O)[C@@H](O)C1)[C@@]34C` (stereo not given in full), which Potency is on record?
Answer: The Potency was 14.3 µM (active).

Question: Which Potency does the source give for `COC1C2=C(COC2=O)C2(C)CCCC(C)(CO)C2C1OC(=O)c1ccccc1` (stereo not given) here?
Answer: The Potency was “inactive”.

Question: With `NS(=O)(=O)Nc1ncnc(OCCOc2ncc(Br)cn2)c1-c1ccc(Br)cc1` as the compound, how does the Potency read?
Answer: The Potency was 14.6 µM (active).

Question: With `CN(C(=O)CNC(=O)/C=C/c1cccc(Cl)c1)C1CCS(=O)(=O)CC1` as the compound, how does the Potency read?
Answer: The Potency was 0.468 µM (active).

Question: With `C=C1C(=O)O[C@@H]2C(OC(=O)/C(C)=C\C)/C(C)=C\C(=O)/C=C(\C)C[C@H](O)[C@@H]12` (stereo not given in full) as the compound, how does the Potency read?
Answer: Its Potency is 1.01 µM (active).

Question: Which Potency does the source give for `CC(=O)O[C@H]1[C@H](Oc2ccccc2COC(=O)C2(O)C=CCCC2=O)O[C@H](CO)[C@@H](O)[C@@H]1O` (stereo not given in full) here?
Answer: The Potency was “inactive”.

Question: Which Potency does the source give for `CC1(C)CC2C(O)c3cocc3CC(C)(O)C2C1` (stereo not given) here?
Answer: Its Potency is “inactive”.

Question: Which Potency does the source give for `CC1(C)C2CC[C@@]34CC(CC[C@H]3[C@]2(C)CC[C@@H]1O[C@@H]1O[C@H](CO)[C@@H](O)[C@H](O)[C@H]1O)[C@](C)(O)C4` (stereo not given in full) here?
Answer: The Potency was “inactive”.

Question: For `Cc1cc(C)c2nc(-c3ccccn3)cc(C(=O)Nc3ccc(S(=O)(=O)Nc4onc(C)c4C)cc3)c2c1`, which Potency is on record?
Answer: The Potency was 25.9 µM (active).

Question: With `C[C@@H]1CCC2C(C)(C)[C@H](O)CC[C@]2(C)[C@@]12Cc1c(O)cc3c(c1O2)CN([C@@H](CCC(=O)O)C(=O)O)C3=O` (stereo not given in full) as the compound, how does the Potency read?
Answer: Its Potency is “inactive”.

Question: Which Potency does the source give for `CC(C)C(NC(=O)c1ccc(O)cc1)C(=O)N1CCCC1C(=O)Nc1c(O)cccc1C(=O)O` (stereo not given) here?
Answer: The Potency was “inactive”.

Question: With `O=C(c1ccccc1)c1ccc2nc(NC(=O)c3csc(C4CCN(c5ncnc6ccsc56)CC4)n3)[nH]c2c1` as the compound, how does the Potency read?
Answer: The Potency was 2.31 µM (active).

Question: For `O=C1Nc2ccccc2C(O)(c2ccccc2)C1O` (stereo not given), which Potency is on record?
Answer: Its Potency is “inactive”.

Question: Which Potency does the source give for `Cc1c(-c2ccc3c(c2)OCO3)oc2ccc(C(O)C(C)O)cc12` (stereo not given) here?
Answer: Its Potency is 12.8 µM (active).

Question: Which viability, % of control does the source give for `C[C@@H]1O[C@@H](O[C@@H]2[C@@H](O)[C@H](O[C@@H]3[C@@H](O)[C@@H](O)[C@H](O[C@H]4[C@H](OC(=O)[C@]56CCC(C)(C)C[C@H]5C5=CCC7[C@@]8(C)C[C@H](O)[C@H](O[C@@H]9O[C@H](C(=O)O)[C@@H](O)[C@H](O)[C@H]9O)[C@@](C)(CO)C8[C@H](O)C[C@@]7(C)[C@]5(C)C[C@H]6O)O[C@@H](CO)[C@@H]4O)O[C@H]3C)OC[C@H]2O)[C@H](O)[C@H](O)[C@H]1O` (stereo not given in full) here?
Answer: The viability, % of control was 95.2% [at 9.25 µM] (inactive).
